High-throughput results from PubChem.
A549 tox-1 = A549 cytotoxicity, counter-screen for Nrf2 inhibitors | A549 ARE-Fluc cells, CellTiter-Fluor viability, 18-24 h | Potency, µM (doses to about 46 µM), for inactives: at the highest dose activity change, negative = cytotoxicity, hits mostly inhibitors | 390,000 compounds, 0.16% hits; further: on the % scale 0 is the no-effect control and ±100 the full control effect
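A549 ARE-Fluc cells in 5% FBS OPTI-MEM, 5000 cells/well, rested 2 h then exposed to compounds in concentration-response for 18-24 h at 37 °C. Viability by CellTiter-Fluor fluorescence (Ex 405/Em 525) after 30 min; luciferase luminescence (BugLite, 15 min, RT) read afterwards.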
Nrf2 inh = inhibitors of Nrf2 signaling | Potency, µM (highest dose often 46 µM), for inactives: at the highest dose activity change, negative = inhibition, usual class: inhibitors | 360,000 compounds, 2.1% hits | A549 ARE-Fluc reporter, luciferase luminescence, 18-24 h | AID 504444; further: on the % scale 0 is the no-effect control and ±100 the full control effect; nearly all actives have a fitted effect of over 60% in size
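Reporter: ARE-Fluc in A549. Exposure: 18-24 h, 37 °C, 5% CO2, 5% FBS OPTI-MEM. Readouts: fluorescent cytotoxicity (CellTiter-Fluor), then luminescent Nrf2 signal after BugLite.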
TGFb inhibitor = blocks TGF-b signaling. HepG2 CAGA-GFP TGF-b/SMAD3 reporter, GFP fluorescence, 18 h; TGF-beta stimulated, 500 pg/mL final. Potency, µM (doses to about 46.1 µM), for the others: at the top dose activity, negative = inhibition, actives largely listed as inhibitors. 410,000 compounds, 1.2% hits. AID 588855; further: on the % scale 0 is the no-effect control and ±100 the full control effect; nearly all actives have a fitted effect of over 65% in size
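First, reporter cells (HEPG2 CAGA-GFP) rested 2 h at 37 degrees C. Next, compounds were pinned in and TGF-beta added to 500 pg/mL final. After 18 h, GFP was imaged per cell and summed per well.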
ATXN2 expr inh = ATXN2 expression inhibition. 360,000 compounds, 0.72% hits. Potency, µM (top dose mostly 57 µM), without a hit: top-dose activity change, negative = inhibition, actives largely listed as inhibitors. HEK-293 ATXN2-luciferase reporter, luminescence, 24 h. AID 1745845; further: on the % scale 0 is the no-effect control and ±100 the full control effect; nearly all actives have a fitted effect of over 55% in size
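qHTS (up to 57 uM final) was run with 24 h compound exposure of reporter cells at 37 °C. Each well was multiplexed: SteadyGlo luminescence measured ATXN2-luciferase expression after a fluorogenic Gly-Phe-AFC viability readout (25 uM final).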
HepG2 viability = HepG2 cytotoxicity, counter-screen for TGF-b inhibitors. AID 588856. Potency, µM (highest dose often 46.1 µM), for the others: top-dose activity change, negative = cytotoxicity, most hits filed as cytotoxic. 410,000 compounds, 0.76% hits. HepG2 CAGA-GFP viability, ATP luminescence, 18 h
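HepG2 CAGA-GFP cells (1000/well, DMEM with 1% FBS) received compound, then TGF-beta at 500 pg/mL final, and were incubated 18 hours at 37 degrees C. Viability was read by CellTiter-Glo luminescence. Media-only wells were set as complete cell-killing and DMSO as no toxicity.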
ATXN viability = cell viability loss in ATXN counter-screen; AID 651635; S2 cells (HEK-293 line with an ATXN2-luciferase reporter) viability, CellTiter-Fluor protease fluorescence, 24 h; Potency, µM (top dose mostly 56.7 µM), most hits filed as cytotoxic; 400,000 compounds, 0.49% hits; further: nearly all actives have a fitted effect of over 40% in size
FLuc counter 3 = firefly luciferase inhibition, Nrf2 hit validation. purified firefly luciferase, luminescence inhibition. 1,400 compounds, 4% hits. shares compounds with Nrf2 inh. Potency, µM (top dose mostly 57.5 µM), without a hit: top-dose activity change, negative = inhibition, most hits filed as inhibitors; further: on the % scale 0 is the no-effect control and ±100 the full control effect; nearly all actives have a fitted effect of over 65% in size
Target sequence (P08659 whole entry, looked up): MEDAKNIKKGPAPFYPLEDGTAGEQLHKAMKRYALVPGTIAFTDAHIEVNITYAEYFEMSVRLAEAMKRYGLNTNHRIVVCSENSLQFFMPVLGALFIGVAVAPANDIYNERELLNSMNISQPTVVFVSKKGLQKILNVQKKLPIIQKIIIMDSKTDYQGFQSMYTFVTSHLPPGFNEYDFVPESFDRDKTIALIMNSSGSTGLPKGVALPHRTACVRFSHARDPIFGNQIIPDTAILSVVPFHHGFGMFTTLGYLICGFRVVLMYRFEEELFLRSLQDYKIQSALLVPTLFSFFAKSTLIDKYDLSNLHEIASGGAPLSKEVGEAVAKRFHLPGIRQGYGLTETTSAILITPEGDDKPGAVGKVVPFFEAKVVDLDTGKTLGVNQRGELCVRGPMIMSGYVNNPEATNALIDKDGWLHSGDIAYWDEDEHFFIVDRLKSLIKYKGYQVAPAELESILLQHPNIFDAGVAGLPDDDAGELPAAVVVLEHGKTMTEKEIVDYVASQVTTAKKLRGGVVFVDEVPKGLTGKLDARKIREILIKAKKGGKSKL
A549 tox-2 = toxic to A549 ARE-Fluc cells in Nrf2 counterscreen; shares compounds with Nrf2 inh; A549 ARE-Fluc cells, cytotoxicity counterscreen; Potency, µM (titrated, usually from 46.1 µM), for the others: at the top dose activity change, negative = cytotoxicity, hits mostly inhibitors; 1,400 compounds, 2% hits;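 further: cells exposed to compounds for 18 to 24 hours; on the % scale 0 is the no-effect control and ±100 the full control effect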
Nrf2 ARE inh = reduces Nrf2 ARE reporter signal in A549 cells; shares compounds with Nrf2 inh; 1,400 compounds, 74% hits; A549 ARE-firefly luciferase reporter, luminescence; Potency, µM (highest dose often 46.1 µM), without a hit: at the top dose activity change, negative = inhibition, usual class: inhibitors; further: on the % scale 0 is the no-effect control and ±100 the full control effect; nearly all actives have a fitted effect of over 65% in size
* = called active by the depositor; i = inactive; ? = inconclusive; · = not tested or not shown; ! = a repeat was not active; [ ] = another dose, or the depositor's remark. Hits are enriched below; roughly 3.8% of the tested compounds scored in any of these assays. The call rests on the fitted dose curve; in most records, active means well fitted curve in the direction sought with a large enough effect; inconclusive means small, poorly fitted or top-dose-only effect, or another doubt; inactive means no such curve, though single readings can be large; an effect the other way counts as inactive or inconclusive. Potency means the concentration at half of the fitted maximal effect.

SMILES	A549 tox-1	Nrf2 inh	TGFb inhibitor	ATXN2 expr inh	HepG2 viability	ATXN viability	FLuc counter 3	A549 tox-2	Nrf2 ARE inh
CCc1nc(C)cn1S(=O)(=O)c1ccc(Cl)c(Cl)c1OC	-0.3%	5.8µM*	?	·	-13.0%	·	0.1%	-1.3%	5.8µM*
CC(C)CCN1C(=O)c2ccccc2CC1(C)C(=O)NC1CCCCC1 (stereo not given)	-8.1%	10.0%	·	·	0.5%	·	·	·	·
CCN(CC)S(=O)(=O)c1cccc(NC(=O)CNc2cccc(S(=O)(=O)N3CCOCC3)c2)c1	?	1.3µM*	?	-31.6%	-23.1%	i	1.7%	-16.7%	2.06µM*
CC(=O)C1(C)CCC2C3C=C(C)C4=CC(=O)CCC4(C)C3CCC21C (stereo not given)	-5.4%	?	-19.8%	0.0%	-9.3%	i	·	·	·
CC1CCc2nc(-c3cc4ccc(O)cc4oc3=O)sc2C1 (stereo not given)	?	2.31µM*	170.1%	·	-5.7%	·	0.0379µM*	190.9%	18.4µM*
O=C(C[C@H]1C/C=C\CCC(=O)OC[C@H]2CCCN2C1=O)NCCO	-2.0%	1.5%	?	2.1%	2.7%	i	·	·	·
COc1cccc(CNC(=O)Cn2nc(C)n3c(cc4cc(C)ccc43)c2=O)c1OC	0.9%	5.4%	-24.8%	·	5.0%	·	·	·	·
CCc1ccccc1NC(=O)C1CCN(S(=O)(=O)c2ccc3c(c2)N(C(C)=O)CCO3)CC1	1.0%	0.7%	10.0%	-5.4%	-10.1%	i	·	·	·
O=C(Nc1ccc(S(=O)(=O)Nc2ncccn2)cc1)c1cccc(Cl)c1	3.5%	·	-5.2%	5.5%	-2.8%	i	·	·	·
Nc1cc[n+](CC(=O)c2ccccc2)cc1	-11.0%	8.2µM*	?	·	-26.7%	i	2.9%	-13.1%	?
COc1ccc2o/c(=N\O)c(C(=O)Nc3ccccc3OC)cc2c1	-5.2%	-1.4%	2.3%	-9.1%	1.4%	i	·	·	·
COc1ccc(NC(=O)c2ccc(Cl)c(S(=O)(=O)N3CC(C)OC(C)C3)c2)cn1 (stereo not given)	-5.0%	2.59µM*	?	·	-34.6%	i	1.0%	-7.5%	7.31µM*
COc1ccc(S(=O)(=O)N2CCN(Cc3nc4ccc(C)cc4o3)CC2)cc1OC	1.8%	·	-18.8%	-13.0%	-18.9%	i	·	·	·
O=C(Nc1cccc2ccccc12)N(CCO)C1CCS(=O)(=O)C1 (stereo not given)	4.4%	-15.3%	-11.9%	23.8%	0.8%	i	·	·	·
CCN1C(=O)[C@@H]2[C@@H](c3ccc(-c4ccccc4)cc3)N3CCC[C@@]3(C(=O)OC)[C@@H]2C1=O	-5.5%	4.4%	-26.0%	-2.4%	8.3%	i	·	·	·
O=C(CSc1nnc(-c2cccnc2)s1)Nc1ccnc2ccccc12	-7.9%	4.11µM*	-29.3%	-7.7%	-22.3%	i	-19.1%	-10.5%	5.17µM*
COc1ccc(-n2nnnc2SCC(=O)NC2CC2)cc1	0.0%	7.5%	-1.1%	3.3%	2.5%	i	·	·	·
O=C(/C=C/c1ccc(Cl)cc1)NC(=S)Nc1ccc(NC(=O)c2ccco2)cc1	-15.0%	0.82µM*	-8.7%	-9.2%	10.2%	i	-0.1%	-23.5%	0.82µM*
Cc1cccc(NC(=O)C2NC(=O)CC2c2ccccc2)c1C (stereo not given)	3.1%	-0.9%	15.1%	-14.1%	-33.7%	i	·	·	·
COc1cc(OC)c(/C=C/c2cc[n+](C)c3ccccc23)c(OC)c1	·	·	?	·	-27.0%	·	0.3%	-27.9%	3.66µM*
COc1cc(OC)c(/C=C/c2ccccn2)c(OC)c1	·	·	-10.5%	·	-11.8%	·	3.3%	-22.2%	6.51µM*
CCCCOCCCNc1ncnc2c1[nH]c1ccccc12	-12.5%	9.2µM*	?	?	-37.5%	i	-27.0%	-2.4%	11.6µM*
CCN(CC)S(=O)(=O)c1ccc(Cl)c(NC(=O)CSc2cccc[n+]2[O-])c1	14.3%	10.3%	-11.0%	·	-0.3%	i	·	·	·
COc1ccc(CCNC(=O)c2ccc3c(c2)N(Cc2ccc(F)cc2)C(=O)c2ccccc2S3(=O)=O)cc1OC	9.8%	?	·	·	-27.8%	·	·	·	·
CN1C(C(=O)Nc2ccc(OC(F)(F)F)cc2)=CC(c2cccs2)=NS1(=O)=O	0.8%	3.66µM*!	?	?	10.0%	?	-2.2%	-26.1%	·
SMILES	A549 tox-1	Nrf2 inh	TGFb inhibitor	ATXN2 expr inh	HepG2 viability	ATXN viability	FLuc counter 3	A549 tox-2	Nrf2 ARE inh
N#Cc1c(NC(=O)CSc2ncn[nH]2)sc2c1CCCCC2	-9.4%	0.366µM*	-19.4%	?	-25.7%	?	9.53µM*	-0.3%	1.64µM*
Cc1cc(N(C)C)cc(C)c1/C=C/c1ccnc2ccccc12	·	·	?	·	-33.8%	·	?	?	9.2µM*
CCOc1ccc(NC(=O)C[n+]2ccc(N(C)C)cc2)cc1	-1.6%	?	4.5%	-0.7%	0.3%	i	·	·	·
COc1cccc(CNC(=O)c2cccc(S(=O)(=O)N3CCN(c4ccc(F)cc4)CC3)c2)c1	-0.3%	?	?	-6.4%	1.9%	i	0.9%	-1.2%	?
N#C/C(C(=O)N1CCCCC1)=C1\Nc2ccccc2S1	1.5%	·	-20.4%	69.7%	-3.4%	i	·	·	·
COc1ccc(CCNC(=O)c2cccc([N+](=O)[O-])c2)cc1OC	3.2%	2.59µM*	-2.6%	-9.7%	2.0%	i	3.4%	-9.4%	3.66µM*
COc1ccccc1-[n+]1c(C)cc(/C=C2\Sc3ccccc3N2C)cc1C	?	4.11µM*	115.2%	·	-103.0%	?	0.536µM*	?	0.259µM*
CCC(CO)n1cnnc1-c1ccncc1 (stereo not given)	-7.1%	?	1.8%	-10.0%	-0.9%	i	·	·	·
C[C@@H]1C=CC(=O)O[C@@H]1c1ccc(Cl)cc1	-0.7%	9.2µM*	?	?	-49.3%	?	0.7%	-15.0%	5.8µM*
CCn1c(COC(=O)CNC(=O)c2cc(OC)c(OC)c(OC)c2)nc2cc(S(=O)(=O)N(C)C)ccc21	3.3%	4.9%	6.2%	-0.4%	3.6%	i	·	·	·
CCN(CC)c1ccc(S(=O)(=O)N2CCOCC2)cc1NC(=O)COC(=O)/C=C/c1ccc(C)o1	3.2%	-16.2%	?	-7.1%	3.9%	i	·	·	·
COc1ccc(CNc2ncnc3onc(C)c23)cc1	1.8%	4.11µM*	-2.7%	·	-14.8%	·	-1.4%	0.7%	?
Cn1c2c(c(=O)[nH]c1=O)C(c1cccc(O)c1)C1=C(N2)c2ccccc2C1=O (stereo not given)	-24.5%	8.2µM*	8.3%	?	-22.8%	?	-25.2%	?	4.61µM*
